Results as given in PubChem BioAssay.
Calls of active or inactive are those of the source.

What was measured:
[1] = test system: Plasmodium falciparum Sir2 (PF13_0152, Sir2A); test: Plasmodium falciparum Sir2A binding compounds – biochemical, small-molecule microarray, 635 nm fluorescence, primary screen (AID 1098); conditions: fluorescence 635 nm, higher = more signal;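 further: score merges spot fluorescence intensity with its signal-to-noise ratio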
[2] = probe aDKK1 binding to arrayed compounds – biochemical, biotinylated probe, 635/667 nm fluorescence, primary screen (AID 1099); conditions: small-molecule microarray, higher = more signal;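 further: score merges 667nm spot fluorescence with signal to noise across triplicate slides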
[3] = probe aCHRDL2 binding to arrayed compounds – biochemical, biotinylated probe, 635/667 nm fluorescence, primary screen (AID 1100); conditions: small-molecule microarray, higher = more signal
[4] = change in splice reporter luminescence, either direction, cell-based, HEK293, spliceosome inhibition project, primary screen (AID 1101); conditions: HEK293 splicing luciferase reporter, 24 h, higher = more signal, called active from +8 up or from −8 down;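 further: HEK293 cells carrying a splicing-competent luciferase reporter gene; test concentration not given here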
[5] = target: Fibroblast growth factor 10 (Homo sapiens) (UniProt O15520); test: compounds binding fibroblast growth factor 10 – biochemical, small-molecule microarray, 635 nm fluorescence, primary screen (AID 1102); conditions: FGF10 binding, fluorescence 635 nm, higher = more signal
Sequence of Fibroblast growth factor 10 (Homo sapiens) (O15520 whole entry, looked up): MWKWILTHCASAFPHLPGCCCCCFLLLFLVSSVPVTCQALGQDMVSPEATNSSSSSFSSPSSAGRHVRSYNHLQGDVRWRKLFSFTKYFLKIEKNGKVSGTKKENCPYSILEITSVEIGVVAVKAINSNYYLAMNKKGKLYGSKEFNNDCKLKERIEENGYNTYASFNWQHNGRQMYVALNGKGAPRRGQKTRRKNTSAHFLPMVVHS

[6] = test system: glycogen synthase kinase-3 (GSK3A per assay name; protocol says GSK3B); test: compounds binding glycogen synthase kinase-3 – biochemical, small-molecule microarray, 635 nm fluorescence, GSK3A, primary screen (AID 1103); conditions: fluorescence 635 nm, higher = more signal; further: the record names both GSK3A and GSK3B
[7] = target: Epidermal growth factor receptor (Homo sapiens) (UniProt P00533); test: compounds binding epidermal growth factor receptor – biochemical, small-molecule microarray, 635 nm fluorescence, primary screen (AID 1104); conditions: EGFR binding, higher = more signal;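 further: score merges 667 nm emission intensity with spot signal to noise over triplicate slides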
Sequence of Epidermal growth factor receptor (Homo sapiens) (P00533 whole entry, looked up): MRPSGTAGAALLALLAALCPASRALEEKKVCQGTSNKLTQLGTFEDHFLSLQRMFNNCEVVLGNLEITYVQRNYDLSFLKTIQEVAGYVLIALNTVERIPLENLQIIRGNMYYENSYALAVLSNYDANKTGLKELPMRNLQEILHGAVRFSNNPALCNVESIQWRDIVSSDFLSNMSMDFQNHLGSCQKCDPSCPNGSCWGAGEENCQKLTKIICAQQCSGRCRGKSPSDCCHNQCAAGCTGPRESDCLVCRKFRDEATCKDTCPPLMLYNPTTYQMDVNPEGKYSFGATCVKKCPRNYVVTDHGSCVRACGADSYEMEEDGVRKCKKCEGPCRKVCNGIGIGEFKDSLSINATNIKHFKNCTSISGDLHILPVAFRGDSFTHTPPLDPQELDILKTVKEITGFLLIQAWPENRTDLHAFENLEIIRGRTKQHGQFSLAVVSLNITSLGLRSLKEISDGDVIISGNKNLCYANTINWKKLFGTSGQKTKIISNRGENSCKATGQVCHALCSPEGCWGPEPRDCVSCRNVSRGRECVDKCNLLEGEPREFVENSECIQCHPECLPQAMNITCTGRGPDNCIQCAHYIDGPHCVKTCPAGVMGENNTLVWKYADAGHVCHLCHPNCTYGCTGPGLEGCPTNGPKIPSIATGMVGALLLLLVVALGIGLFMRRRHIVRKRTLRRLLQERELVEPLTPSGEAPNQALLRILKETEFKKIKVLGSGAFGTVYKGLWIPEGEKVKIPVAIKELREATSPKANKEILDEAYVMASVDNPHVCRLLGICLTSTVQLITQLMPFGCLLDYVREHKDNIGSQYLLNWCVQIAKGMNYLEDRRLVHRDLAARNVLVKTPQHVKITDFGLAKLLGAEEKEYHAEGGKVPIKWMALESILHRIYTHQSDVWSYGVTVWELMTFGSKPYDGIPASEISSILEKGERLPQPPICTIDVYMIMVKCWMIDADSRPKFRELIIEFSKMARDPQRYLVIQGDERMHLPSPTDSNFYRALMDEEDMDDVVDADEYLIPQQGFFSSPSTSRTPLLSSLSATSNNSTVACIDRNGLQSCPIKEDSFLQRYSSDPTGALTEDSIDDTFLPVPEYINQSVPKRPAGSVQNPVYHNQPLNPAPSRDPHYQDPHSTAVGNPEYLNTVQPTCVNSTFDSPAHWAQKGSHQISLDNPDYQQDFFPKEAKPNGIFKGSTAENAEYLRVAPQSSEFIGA

[8] = target: Follistatin-related protein 3 (Homo sapiens) (UniProt O95633); test: compounds binding follistatin-related protein 3 – biochemical, small-molecule microarray, 635 nm fluorescence, primary screen (AID 1105); conditions: FSTL3 binding, higher = more signal;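 further: score merges emission near 667 nm and signal to noise per printed spot across three slides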
Sequence of Follistatin-related protein 3 (Homo sapiens) (O95633 whole entry, looked up): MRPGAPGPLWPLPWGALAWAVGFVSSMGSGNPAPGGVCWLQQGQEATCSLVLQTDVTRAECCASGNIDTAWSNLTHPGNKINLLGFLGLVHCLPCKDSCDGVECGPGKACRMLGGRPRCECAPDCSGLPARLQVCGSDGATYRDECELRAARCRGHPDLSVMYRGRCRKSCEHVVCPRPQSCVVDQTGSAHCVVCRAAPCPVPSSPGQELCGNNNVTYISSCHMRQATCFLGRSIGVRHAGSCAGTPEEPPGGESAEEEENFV

[9] = target: Dickkopf-related protein 1 (Homo sapiens) (UniProt O94907); test: small molecules binding DKK1 protein – biochemical, small-molecule microarray, 635 nm fluorescence scan, primary screen (AID 1106); conditions: higher = more signal;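 further: score merges emission near 667 nm with signal to noise over three replicate slides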
Sequence of Dickkopf-related protein 1 (Homo sapiens) (O94907 whole entry, looked up): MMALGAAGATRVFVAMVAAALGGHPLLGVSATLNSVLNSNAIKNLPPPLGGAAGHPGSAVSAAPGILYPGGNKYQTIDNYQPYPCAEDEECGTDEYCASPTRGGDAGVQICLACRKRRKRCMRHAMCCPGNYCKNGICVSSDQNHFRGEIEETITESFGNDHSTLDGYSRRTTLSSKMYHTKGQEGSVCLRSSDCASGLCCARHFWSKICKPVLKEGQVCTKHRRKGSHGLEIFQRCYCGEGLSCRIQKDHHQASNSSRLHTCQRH

[10] = test system: Inhibin beta A chain (activin A); test: small molecules binding activin A – biochemical, small-molecule microarray, 635 nm fluorescence scan, primary screen (AID 1107); conditions: INHBA, higher = more signal;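 further: mouse activin A protein probed at 4.33 µg/mL on printed slides; score merges bound-protein fluorescence near 667 nm with spot signal-to-noise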
[11] = test system: Human papillomavirus type 1a protein E7 (residues 44-93); test: small molecules binding HPV E7 44-93 – biochemical, small-molecule microarray, residues 44-93, 635 nm fluorescence, primary screen (AID 1108); conditions: fluorescence 635 nm, higher = more signal;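 further: E7 fragment applied at 1 µg/mL in TBST for 1 h at 4 C; score combines spot fluorescence with its signal to noise ratio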
[12] = hepatitis C replication reporter changes, two-sided – Huh7 cells, luciferase reporter, HCV replication inhibitor project, primary screen (AID 1109); conditions: Huh7 HCV replicon luciferase reporter, 48 h; higher = more signal;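 further: huh7 hepatoma cells harbouring a luciferase neomycin HCV replicon reporter; luciferase luminescence as measure of HCV replicon replication; test concentration not given here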
[13] = target: Left-right determination factor 2 (Homo sapiens) (UniProt O00292); test: small molecules binding LEFTY2 protein – biochemical, small-molecule microarray, 635 nm fluorescence scan, primary screen (AID 1110); conditions: higher = more signal
Sequence of Left-right determination factor 2 (Homo sapiens) (O00292 whole entry, looked up): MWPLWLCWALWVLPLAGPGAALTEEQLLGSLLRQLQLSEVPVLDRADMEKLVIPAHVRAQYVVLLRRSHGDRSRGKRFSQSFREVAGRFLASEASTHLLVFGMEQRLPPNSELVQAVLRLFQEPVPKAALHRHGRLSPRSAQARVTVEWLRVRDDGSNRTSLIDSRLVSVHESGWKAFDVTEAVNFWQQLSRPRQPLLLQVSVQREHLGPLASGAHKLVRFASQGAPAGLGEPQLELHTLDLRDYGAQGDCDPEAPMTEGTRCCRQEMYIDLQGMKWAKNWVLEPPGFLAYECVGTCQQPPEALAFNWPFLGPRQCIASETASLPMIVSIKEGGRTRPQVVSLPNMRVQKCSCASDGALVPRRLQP

[14] = target: Calmodulin-1 (Homo sapiens) (UniProt P0DP23); test: small molecules binding calmodulin-1 with EGTA – biochemical, small-molecule microarray, Cy5-labelled CALM1, profiling panel (AID 1111); conditions: Cy5-CALM1 binding fluorescence, higher = more signal;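 further: labelled calmodulin applied in Tris saline Tween buffer holding calcium plus EGTA and DTT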
[15] = target: Calmodulin-1 (Homo sapiens) (UniProt P0DP23); test: small molecules binding Ca-loaded calmodulin-1 – biochemical, small-molecule microarray, Cy5-labelled CALM1, plus calcium, artefact control for SMM control-protein annotation, profiling panel (AID 1112); conditions: Cy5-CALM1 binding fluorescence, higher = more signal;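 further: score merges spot fluorescence with signal to noise from triplicate slides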
[16] = probe aWnt5a binding to arrayed compounds – biochemical, biotinylated probe, 635/667 nm fluorescence, primary screen (AID 1113); conditions: small-molecule microarray, higher = more signal;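 further: score merges 667 nm fluorescence intensity with signal-to-noise per printed feature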
[17] = probe aShh binding to arrayed compounds – biochemical, biotinylated probe, 635/667 nm fluorescence, primary screen (AID 1114); conditions: small-molecule microarray, higher = more signal;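 further: probe is biotin-labelled aShh protein from a stem cell growth factor screen; measures binding of labelled protein to compounds printed on the slide; score merges feature fluorescence at 667 nm with signal-to-noise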
[18] = probe aNog binding to arrayed compounds – biochemical, biotinylated probe, 635/667 nm fluorescence, primary screen (AID 1115); conditions: small-molecule microarray, higher = more signal;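 further: probe is biotinylated aNog protein used at 0.15 µg/mL for 1 h at 4 C; z-score combines 667 nm fluorescence of each spot with its signal to noise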
[19] = target: Torsin-1A-interacting protein 1 (Homo sapiens) (UniProt Q5JTV8); test: compound microarray binding of lysate hLAP1 – cell lysate, small-molecule microarray, COS7 lysate, 635/667 nm fluorescence, primary screen (AID 1116); conditions: 635 nm fluorescence, higher = more signal
Sequence of Torsin-1A-interacting protein 1 (Homo sapiens) (Q5JTV8 whole entry, looked up): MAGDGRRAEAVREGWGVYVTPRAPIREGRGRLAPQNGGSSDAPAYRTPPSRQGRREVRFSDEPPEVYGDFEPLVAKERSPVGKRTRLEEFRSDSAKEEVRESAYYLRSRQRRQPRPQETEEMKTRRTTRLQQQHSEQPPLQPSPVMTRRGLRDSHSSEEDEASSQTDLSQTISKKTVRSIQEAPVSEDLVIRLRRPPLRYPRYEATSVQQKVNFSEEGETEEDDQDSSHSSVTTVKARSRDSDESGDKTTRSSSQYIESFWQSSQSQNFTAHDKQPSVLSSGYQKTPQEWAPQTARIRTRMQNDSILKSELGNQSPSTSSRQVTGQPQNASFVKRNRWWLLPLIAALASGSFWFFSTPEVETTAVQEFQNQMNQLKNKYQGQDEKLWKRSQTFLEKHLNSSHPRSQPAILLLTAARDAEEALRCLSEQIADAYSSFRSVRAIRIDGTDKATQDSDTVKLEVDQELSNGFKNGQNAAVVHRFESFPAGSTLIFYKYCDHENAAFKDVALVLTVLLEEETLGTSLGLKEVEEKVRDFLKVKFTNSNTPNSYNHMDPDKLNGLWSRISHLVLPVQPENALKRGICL

[20] = target: Alpha-bungarotoxin (Bungarus multicinctus) (UniProt P60615); test: compounds binding labelled alpha-BTX control protein – biochemical, small-molecule microarray, Alexa647 label, 635/667 nm fluorescence, artefact control for SMM control protein annotation, profiling panel (AID 1117); conditions: alpha-BTX-A647 binding fluorescence, higher = more signal
Sequence of Alpha-bungarotoxin (Bungarus multicinctus) (P60615 whole entry, looked up): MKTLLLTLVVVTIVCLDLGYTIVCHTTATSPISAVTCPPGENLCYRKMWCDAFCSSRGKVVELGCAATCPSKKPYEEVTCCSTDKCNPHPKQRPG

Row | SMILES | composite z-score [1] | composite z-score [2] | composite z-score [3] | z-score [4] | composite z-score [5] | composite z-score [6] | composite z-score [7] | composite z-score [8] | composite z-score [9] | composite z-score [10] | composite z-score [11] | z-score [12] | composite z-score [13] | composite z-score [14] | composite z-score [15] | composite z-score [16] | composite z-score [17] | composite z-score [18] | composite z-score [19] | composite z-score [20]
1 | Cc1cc(C)c(C(O)C2C=CC3C(=O)N(c4ccccc4)C(=O)C3N2Nc2ccccc2)c(C)c1 (stereo not given) | 1.52 | 1.17 | 0.849 | -0.62 (inactive) | 0.964 | 1.2 | 0.403 | 0.939 | -0.167 | 0.242 | 1.16 | -0.177 | 0.109 | 1.6 | 1.03 | 0.216 | -0.0791 | 1.99 | 1.1 | 2.38
2 | COc1ccc(CCNC(=O)[C@@H]2c3ccccc3C(=O)N(Cc3ccccc3C(F)(F)F)[C@H]2c2ccc(CO)cc2)cc1 | 1.46 | -0.0126 | 0.946 | 0.609 (inactive) | 0.176 | 0.013 | -1.01 | -0.348 | -0.814 | 0.288 | 1.47 | -1.2 | -1.27 | -0.22 | -0.181 | -0.0735 | -0.154 | -0.559 | 0.381 | -0.278
3 | O=C1CSC(c2cccc([N+](=O)[O-])c2)N1c1ccccc1 (stereo not given) | -0.125 | 0.136 | -0.342 | 0.187 (inactive) | 0.523 | 0.401 | 0.354 | 0.404 | 0.661 | 0.154 | 0.551 | -1.16 | 0.688 | 0.331 | -0.071 | -0.135 | -0.221 | -0.073 | 0.273 | 0.163
4 | NC(=O)NCC#Cc1ccc2c(c1)[C@]1(C(=O)N2)[C@H](c2ccc(O)cc2)N2[C@H](c3ccccc3)[C@H](c3ccccc3)OC(=O)[C@H]2[C@@H]1C(N)=O | 0.855 | 0.431 | 0.55 | -0.278 (inactive) | -0.0652 | -1.08 | -0.341 | -0.934 | -0.343 | 0.286 | -0.366 | 0.114 | -0.749 | -0.571 | 0.261 | -0.185 | 0.0469 | 0.218 | -0.757 | 0.387
5 | COCCOC(=O)N1C(=O)[C@@]2(c3cc(C#CC4(O)CCCCCC4)ccc31)[C@H](C(=O)NC[C@H](O)c1ccccc1)[C@H]1C(=O)O[C@H](c3ccccc3)[C@H](c3ccccc3)N1[C@@H]2c1ccc(OCCO)cc1 | 0.971 | -0.0726 | -0.0689 | -1.15 (inactive) | 0.68 | 0.673 | 0.429 | 0.834 | 0.348 | 0.193 | 1.38 | -1.73 | 0.358 | 0.7 | 0.383 | -0.282 | -0.638 | 0.14 | 0.394 | 0.598
6 | C=CCNC(=O)[C@@H]1[C@H]2C(=O)O[C@H](c3ccccc3)[C@H](c3ccccc3)N2[C@H](c2ccc(O)cc2)[C@@]12C(=O)Nc1ccc(C#CCCO)cc12 | 1.84 | -0.25 | 0.216 | -0.831 (inactive) | -0.861 | -1.07 | -0.949 | -0.459 | 0.0119 | -0.348 | -0.379 | -0.439 | -0.144 | -0.0464 | 0.0653 | -0.0792 | -0.484 | -0.372 | -0.275 | -0.04
7 | COc1ccc([Si](C)(C)[C@@H]2[C@@H](CC(=O)N(CCO)Cc3ccccc3)O[C@]3(C(=O)N(C)c4c(Br)cc(C)cc43)[C@H]2C)cc1 | 0.717 | -0.298 | -0.237 | -1.92 (inactive) | 1.1 | -0.27 | 0.729 | 1.09 | 0.834 | 1.02 | 1.26 | -4.3 | 0.661 | -0.87 | -1.13 | 0.168 | -0.399 | -0.406 | 0.13 | 0.0978
8 | COc1ccc(C(=O)Nc2ccc(CN3C(=O)[C@@]4(O[C@@H](CC(=O)N5Cc6ccccc6C[C@H]5CO)[C@H]([Si](C)(C)c5ccc(OC)cc5)[C@H]4C)c4ccccc43)cc2)cc1 | 1.33 | -0.351 | -0.342 | -1.29 (inactive) | 1.01 | 0.81 | 1.05 | 1.19 | 0.628 | 0.673 | 1.1 | -3.84 | 0.804 | 0.0063 | -0.613 | -0.119 | 0.0121 | -0.24 | 1.21 | 1.3
9 | C=CC[C@]1(C(=O)N(C)C)N=C(c2ccc(OCCCO)cc2)O[C@H]1c1ccccc1 | 1.05 | 0.135 | 0.953 | -1.04 (inactive) | 1.21 | 0.254 | -0.489 | 0.479 | -0.228 | 0.832 | 1.46 | -2 | -0.309 | 1.57 | 0.19 | 0.224 | 0.33 | 1.15 | 0.765 | 1.25
10 | C=CCOC(=O)[C@H]1[C@@H]2C(=O)O[C@@H](c3ccccc3)[C@@H](c3ccccc3)N2[C@@H](c2ccc(OCCOC(=O)[C@H]3C[C@H]4C(=O)N[C@@H](CCCCN(C)C)C(=O)N4[C@H]3c3ccc(O)cc3)cc2)[C@]12C(=O)Nc1ccccc12 | 0.436 | 0.638 | 0.4 | -0.226 (inactive) | 1 | 0.957 | 0.606 | 1.4 | 0.805 | 1.04 | 1.36 | -0.917 | 0.823 | 0.724 | -0.707 | -0.0539 | -0.157 | -0.206 | 0.876 | 0.0397
